Hit rate of the full screen: of about 38,000 compounds, about 1,200 (3.2%) showed an effect of 50% or more. The median lay at about -58%. The list comes from a sample in which strong results are over-represented; it also holds similar structures and randomly drawn compounds.
Tested on: Plasmodium falciparum
Assay: Calibr Malaria Delayed Death Assay SOP
Type: functional, organism-based
Set-up: scale not given: in the data most compounds retested in dose-response had high values
Details: concentration 4.99e-06 (unit not given; other assays of the set use mol/L)

SMILES | Percent Effect
COc1cccc(-c2n[nH]cc2CNCC2CCS(=O)(=O)C2)c1 (centres undefined) | -56.98%
CN(C)c1ncc2c(n1)CN(C1CCSCC1)C2=O | -103.3%
CNCC[C@H]1CC(C)(C)Oc2ccc(OCC3CC3)cc21 | 74.97%
CCc1ccc(CNC(=O)Cn2ccc3sccc3c2=O)cc1 | -94.67%
COc1ccc(CN2C[C@H]3CCC[C@@H](CN(C)C4CC4)[C@H]3C2)cn1.O=C(O)C(F)(F)F.O=C(O)C(F)(F)F | 77%
CCn1nccc1CNC(=O)C1CCCCC1 | -119.3%
CCOCCN1CCN(CC(O)c2cc(Cl)ccc2Cl)CC1 (centres undefined) | 77.57%
COCc1nc(CNC(=O)C(C)n2ccnc2C(C)C)no1 (centres undefined) | -17.51%
CCOC(C)C(=O)N1CCN(S(C)(=O)=O)CC1 (centres undefined) | -95.85%
CNC(=O)Cc1cc2nccc(-c3c(OC)cccc3OC)n2n1 | -192.8%
COc1ccc(CNCC(C)Oc2ccccn2)cc1Cl.Cl (centres undefined) | 13.86%
CC(C)NC(=O)c1cc2c(s1)CCN2c1ncccn1 | -26.36%
Fc1ccc(CC2CCN(Cc3cscn3)CC2)cc1 | 50.2%
NC(=O)c1ccc(CN2CCCC(N3CCCCCC3)C2)cc1 (centres undefined) | -140%
CCN(C(=O)CN1CCCC1c1ccc(F)cc1)c1ccccc1C (centres undefined) | -25.99%
CN(C)Cc1ccccc1CN(C)c1ncnc2[nH]ccc12 | 27.74%
CN(CCO)CC1COCCN1C(=O)C1CCCCC1.O=CO (centres undefined) | -110.9%
Cc1ncsc1C(=O)OCC1CCN(c2ccccc2)C1 (centres undefined) | 9.637%
Cc1ccc(-c2nc(CNC(C)CCO)[nH]c2-c2ccccn2)cc1 (centres undefined) | 85.22%
CN1CCN([C@@H]2CCN(Cc3cccc(-n4cccn4)c3)C[C@H]2O)CC1 | -47.29%
O=C(NCc1cccs1)[C@@H]1CC[C@@H]2[C@@H](CCN2CC2CCC2)O1.O=C(O)C(F)(F)F | 20.57%
COc1ccc(CNC(C)c2ccc(Cl)cc2)c(OC)c1OC (centres undefined) | 80.38%
Cn1cccc1C(=O)N1CCn2nnc(COc3cccnc3)c2C1.O=C(O)C(F)(F)F | -3.271%

SMILES | Percent Effect
CCS(=O)(=O)c1ccc(N2CCC(NC(C)=O)CC2)cc1 | -87.36%
Cc1cc2nc(C(C)C)cc(N3CCN(S(N)(=O)=O)CC3)n2n1 | -79.73%
CCN1CCC2(CC1)CC(CC(=O)N(C)C)c1ccc(F)cc12 (centres undefined) | -67.07%
CC[C@H]1CN2CC[C@H]1C[C@@H]2CNCc1ccc(N(C)C)cc1 | 62.75%
CN(C)C(=O)CN1CCO[C@H]2CN(Cc3cccc(F)c3)C[C@H]21 | -27.48%
O=C1CC2(CCCC2)CC(=O)N1Cc1nc2ncccn2n1 | -57.36%
NS(=O)(=O)c1ccc(CNCC(=O)NCc2ccc(Cl)cc2Cl)cc1 | -66.27%
COc1ccc(OC)c(Sc2ncccc2C(=O)N(C)CCC#N)c1 | -164.4%
COc1ccncc1NCc1ccsc1 | -36.48%
O=C1CC(CNc2cncc(Br)c2)c2ccccc2N1 (centres undefined) | 9.989%
CCOc1ncccc1C(=O)N1CCCC1Cn1cc(C)cn1 (centres undefined) | -83.81%
Cc1c[nH]c(CN2CCC3(CCCN(Cc4ccc(F)c(F)c4)C3)C2)n1 (centres undefined) | 79.41%
CN1[C@H](Cn2cncn2)C[C@@H]2CN(Cc3cccc(C#N)c3)CC[C@@H]21.O=C(O)C(F)(F)F.O=C(O)C(F)(F)F | -71.32%
COc1ccc(CN2CCC(C(N)=O)CC2)cc1SC(F)(F)F | 63.84%
Cc1cccc(C(C)(C)CNC(=O)CN(C)S(=O)(=O)c2cccnc2)c1 | -59.91%
CN(C)c1ccnc(N2CCC(NCCOc3ccccc3)CC2)n1 | 59.77%
Cn1nc(C(=O)N2CCCC2)c(F)c1NC(=O)Cc1ccccc1 | -43.72%
CCCn1ncc(C(=O)N2CCN(C3CCCC3)CC2)c1C | -11.79%
CCNC(=O)Cc1ccc(-c2cccc3c2CCNC3)cc1 | -6.885%
CC(NC(=O)NCC1(c2ccc(F)cc2)CCCC1)c1nncn1C (centres undefined) | -7.891%
Cc1ccc(C)c(Oc2ccc(CNC(=O)C3CCC(=O)N3)cn2)c1 (centres undefined) | -45.06%
CSCc1noc(CN2CC(Cc3ccccc3)CC2=O)n1 (centres undefined) | -65.09%
CC(C1CCN(Cc2ccc(OC(F)F)cc2)CC1)N1CCOCC1 (centres undefined) | -27.61%

SMILES | Percent Effect
Cc1ccc(CN(Cc2[nH]cnc2C)C2CC(C)(C)NC(C)(C)C2)o1.O=C(O)CC(O)(CC(=O)O)C(=O)O | -80.85%
CCCn1ncc(CN2C[C@@H]3CCCN3C[C@@H]2Cc2ccccc2)c1C | 62.1%
Cn1cnc(S(=O)(=O)N2CCN(Cc3ccco3)CC2)c1Cl | -15.28%
COC(=O)c1cc(C)nc(N2CCN(Cc3ccn(C(C)C)c3)CC2)n1 | -8.689%
CC(C)NC(=O)c1nnn(-c2ccccc2)c1C1CC1 | -103.7%
CCn1c(=O)nc(N)c2c(-c3ccc(OC)cc3)csc21 | -67.94%
c1cnc(-c2nc(C3CCOC3)no2)cn1 (centres undefined) | -46.11%
CCOc1ccccc1CN(CC)Cc1ccc(S(C)(=O)=O)cc1 | -21.06%
COc1c(C)cnc(CN2CCC(N(C)C(C)C(N)=O)CC2)c1C (centres undefined) | 77.51%
O=C(c1cc(-c2ccn(CC3CC3)n2)n2ccccc12)N1CCOCC1 | 67.86%
COC(=O)CCNC(=O)c1cc(-c2ccc(OC)cc2)nn1C | -127.7%
CC(C)C1CCCN1C(=O)c1ccc(-n2ncc(C#N)c2N)cc1 (centres undefined) | 71.17%
CC(C)CN1CC(C(=O)NCCOc2ccc3c(c2)OCO3)CC1=O (centres undefined) | -115.4%
Cc1nc(NC(=O)c2nn(-c3ccc(F)cc3C)cc2O)n[nH]1 | -112%
Cc1noc(C)c1CN1C[C@H]2CN(Cc3cccc(F)c3)C[C@H]2C1.O=C(O)C(F)(F)F.O=C(O)C(F)(F)F | 53.22%
CCc1nc(N)nc(N2CCCC3(CCN(C)CC3)CC2)c1C | 75.43%
CN1CCCCC1C(=O)N1CCN(c2ccccc2C#N)CC1 (centres undefined) | 8.936%
O=C(C1=CCCC1)N1C[C@@H]2COC[C@]2(COCC2CC2)C1 | -77.68%
CCO[C@H]1COC[C@@H]1NC(=O)CCc1nc(-c2ccccc2)no1 | -93.65%
CCC(=O)NCC(=O)NCc1cc(Br)ccc1OC(F)F | 4.46%
CC(C)NC(=O)CSc1nc2c(cnn2CCO)c(=O)[nH]1 | -19.17%
Cc1nc(C)n(CC2CCCN2Cc2ccn(-c3ccccc3)n2)n1 (centres undefined) | -118.1%
Cc1nc(NC2CCN(C(=O)C3CC3)CC2)c2cnn(C)c2n1 | -160.6%

SMILES | Percent Effect
O=C(NCc1ccco1)[C@@H]1CC[C@@H]2[C@@H](CCN2Cc2ccc(F)cc2)O1.O=C(O)C(F)(F)F | 66.38%
O=C(O)C(F)(F)F.O=C(O)C(F)(F)F.O=C(O)C(F)(F)F.c1cncc(CN2CCC3(COCCN(C4CCOCC4)C3)C2)c1 (centres undefined) | -45.9%
CC(=O)N1CCC2(CCN(C(=O)c3ccc(F)c(C(F)(F)F)c3)CC2)C1 | -64.74%
O=C1CCN(C(=O)CCc2ccc(Cl)cc2Cl)CCN1 | -159.9%
Cc1ncsc1-c1nnc(C2CCN(Cc3ccc(Cl)cc3)CC2)o1 | -44.81%
CCOc1cccc(CNc2ccccc2C(=O)OC)c1O | -51.83%
CC(=O)NCCOc1cccc(Br)c1 | -82.47%
CSCCC(CO)NC(=O)c1ccc2[nH]/c(=N\S(C)(=O)=O)sc2c1 (centres undefined) | -143.2%
CC(C(=O)Nc1cccc(Cl)c1SC(F)F)S(C)(=O)=O (centres undefined) | -87.5%
CN(CCC(N)=O)Cc1cc(Br)cs1 | -77.34%
CCOc1cccc(CNc2ccccc2OC)c1O | -50.26%
CN(C)c1cc(C(=O)Nc2cccnc2N2CCSCC2)ccn1 | -48.21%
CC(=O)N1[C@H](Cn2cncn2)C[C@@H]2CN(Cc3nccs3)CC[C@@H]21 | -179.2%
COCCCN(C)c1nc(-c2ccncc2)nc2c1CCN(C(C)=O)C2 | -86.15%
CCN(CC)CC1CN(Cc2nccs2)Cc2nccn2C1.O=C(O)C(F)(F)F.O=C(O)C(F)(F)F (centres undefined) | 18.43%
COc1ccc2c(=O)ccn(CC(=O)O)c2c1 | -41.24%
CN(Cc1cccnc1)[C@@H]1CN(c2ncc(F)cn2)[C@@H]2CCCO[C@H]12 | -11.41%
Cc1cc(S(=O)(=O)N2CCC(S(C)(=O)=O)C2)ccc1F (centres undefined) | -26.98%
CN(C)CC(=O)N1CCC2(CC1)Cc1ccccc1CN(C)C2=O.O=C(O)C(F)(F)F | -24.83%
CC[C@H](C)[C@H](NC(=O)c1cccc(-n2cnnn2)c1)C(=O)OC | -118.3%
